Among the data in PubChem BioAssay (EPA / NIEHS) are AC50 and outcome values, retold here.

As usually defined, the AC50 is the concentration giving half of the maximal activity seen.

Test [1] is described as follows: ACEA_AR_agonist_AUC_viability: ACEA Biosciences xCELLigence Real-Time Cell Analysis on Androgen Receptor Agonism for Viability (AID 2283775).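 On AC50: viability read 80 hours after compound addition.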 The method, boiled down: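 Viability endpoint from xCELLigence impedance in 22Rv1 prostate cells at 80 h. Eight-point series, 100 uM maximum final.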
Test [2] can be described thus: ACEA_AR_antagonist_AUC_viability: ACEA Biosciences xCELLigence Real-Time Cell Analysis on Androgen Receptor Antagonism for Viability (AID 2283776).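 Further: 22Rv1 human prostate cancer cells growing on impedance electrode plates; area under impedance growth curve at 80 h after dosing as viability; hits lower the growth signal relative to DMSO meaning cytotoxicity.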 The method, boiled down:
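Impedance read-out (RT-CES): area under growth curve at 80 h post-dose, loss of signal scored vs DMSO baseline. 22Rv1 cells; 8-pt 1:4 series, top 100 uM final, ≤0.5% DMSO; biological duplicate.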

Test [3] can be described thus: ACEA_ER_AUC_viability: ACEA Biosciences xCELLigence Real-Time Cell Analysis on Estrogen Receptor Agonism for Viability (AID 2283782).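 Further: hit means loss of impedance signal meaning reduced cell growth or viability.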 The method, boiled down:
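Read-out: real-time electrical impedance (RT-CES) area under curve, loss of signal taken as reduced viability, normalized to DMSO baseline. T-47D cells, charcoal-stripped serum medium, compounds up to 100 uM final, continuous exposure, 80 h.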

For test [4], the system named is zebrafish Androgen Receptor (AR), gene 100005148. The experiment in a line: ATG_zfAR_XSP1: Attagene TRANS-FACTORIAL Multi-Species (XSP1) HepG2 Assay for zebrafish Androgen Receptor (AR) (AID 2283771). The method, boiled down:
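Gain-of-signal versus DMSO was measured as reporter transcripts quantified by RT-PCR, fluorescent labelling and capillary electrophoresis after 24 h chemical exposure. The cells were HepG2 expressing a chimeric zebrafish AR-GAL4, co-stimulated with 3 nM 6-alpha-fluorotestosterone.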

In test [5] the target is zebrafish Estrogen Receptor (ESR1), esr1 (gene 259252) (UniProt P57717). The experiment in a line: ATG_zfER1_XSP1: Attagene TRANS-FACTORIAL Multi-Species (XSP1) HepG2 Assay for zebrafish Estrogen Receptor (ESR1) (AID 2283772). The method, boiled down: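 Reporter mRNA induction, gauged via RT-PCR/capillary electrophoresis fluorescence relative to DMSO controls, in HepG2 cells transiently carrying GAL4-UAS reporter units; 24 h dosing.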
zebrafish Estrogen Receptor (ESR1), esr1 (gene 259252), sequence (P57717 whole entry, looked up, the tested form may be a part): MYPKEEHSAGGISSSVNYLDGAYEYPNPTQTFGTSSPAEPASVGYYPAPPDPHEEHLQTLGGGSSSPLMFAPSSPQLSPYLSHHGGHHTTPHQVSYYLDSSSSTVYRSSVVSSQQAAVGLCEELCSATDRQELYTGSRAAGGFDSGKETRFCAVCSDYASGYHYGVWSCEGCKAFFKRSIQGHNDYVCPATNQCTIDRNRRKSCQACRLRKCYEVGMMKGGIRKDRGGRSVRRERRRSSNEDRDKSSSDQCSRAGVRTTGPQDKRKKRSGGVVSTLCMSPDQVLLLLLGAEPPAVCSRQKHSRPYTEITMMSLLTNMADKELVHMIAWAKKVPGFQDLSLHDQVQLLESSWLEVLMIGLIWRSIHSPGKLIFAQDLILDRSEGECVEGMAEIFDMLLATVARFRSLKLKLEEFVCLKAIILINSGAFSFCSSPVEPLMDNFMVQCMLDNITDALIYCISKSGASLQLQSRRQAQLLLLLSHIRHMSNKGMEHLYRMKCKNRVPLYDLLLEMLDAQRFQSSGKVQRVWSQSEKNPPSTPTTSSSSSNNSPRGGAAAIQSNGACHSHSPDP

For test [6], the system named is zebrafish Estrogen Receptor (ESR2B), gene 317733. The experiment in a line: ATG_zfER2b_XSP1: Attagene TRANS-FACTORIAL Multi-Species (XSP1) HepG2 Assay for zebrafish Estrogen Receptor (ESR2B) (AID 2283773). The method, boiled down:
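Multiplexed TRANS format in transfected HepG2 liver cells, chimeric NR-Gal4 from zebrafish ESR2B. 24 h dosing; medium contains 3 nM 6-alpha-fluorotestosterone. mRNA induction by RT-PCR/CE, positive direction vs DMSO.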

The subject of test [7] is frog Estrogen Receptor (ESR2), gene 100174814. The experiment in a line: ATG_frER2_XSP1: Attagene TRANS-FACTORIAL Multi-Species (XSP1) HepG2 Assay for frog Estrogen Receptor (ESR2) (AID 2283774). The method, boiled down:
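HepG2, transient MRTU transfection (GAL4-UAS reporters, exogenous NR-Gal4 chimeras); 24 h compound exposure; 3 nM 6α-fluorotestosterone co-added; total RNA → RT-PCR → 6-FAM primer extension → HpaI → CE. Positive direction vs DMSO.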

Test [8] has as its system frog Estrogen Receptor (ESR1), gene 398734. The experiment in a line: ATG_frER1_XSP1: Attagene TRANS-FACTORIAL Multi-Species (XSP1) HepG2 Assay for frog Estrogen Receptor (ESR1) (AID 2283777). The method, boiled down:
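Transient MRTU transfection, HepG2 (human liver); 24 h dosing, 3 nM 6α-fluorotestosterone co-added; RNA → RT-PCR → 6-FAM labeling → CE; upward activity vs DMSO.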

In test [9] the test system is zebrafish Estrogen Receptor (ESR2A), gene 317734. The experiment in a line: ATG_zfER2a_XSP1: Attagene TRANS-FACTORIAL Multi-Species (XSP1) HepG2 Assay for zebrafish Estrogen Receptor (ESR2A) (AID 2283778). The method, boiled down:
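Transient transfection of HepG2 (human liver) with MRTU constructs; chemical dosing for 24 h; medium contained 3 nM 6-alpha-fluorotestosterone to partly stimulate AR. RT-PCR/CE fluorescence of reporter transcripts; positive direction vs DMSO.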

For test [10], the target named is chicken Estrogen Receptor (ESR1), ESR1 (gene 396099) (UniProt P06212). The experiment in a line: ATG_chERa_XSP1: Attagene TRANS-FACTORIAL Multi-Species (XSP1) HepG2 Assay for chicken Estrogen Receptor (ESR1) (AID 2283779). The method, boiled down: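 Read-out: fluorescent reporter mRNA fragments resolved by capillary electrophoresis after RT-PCR and HpaI digestion. Transfected HepG2 cells carried chimeric NR-Gal4 constructs, were dosed 24 h with 3 nM 6-alpha-fluorotestosterone added, and activity was fitted upward relative to DMSO.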
chicken Estrogen Receptor (ESR1), ESR1 (gene 396099), sequence (P06212 whole entry, looked up, the tested form may be a part): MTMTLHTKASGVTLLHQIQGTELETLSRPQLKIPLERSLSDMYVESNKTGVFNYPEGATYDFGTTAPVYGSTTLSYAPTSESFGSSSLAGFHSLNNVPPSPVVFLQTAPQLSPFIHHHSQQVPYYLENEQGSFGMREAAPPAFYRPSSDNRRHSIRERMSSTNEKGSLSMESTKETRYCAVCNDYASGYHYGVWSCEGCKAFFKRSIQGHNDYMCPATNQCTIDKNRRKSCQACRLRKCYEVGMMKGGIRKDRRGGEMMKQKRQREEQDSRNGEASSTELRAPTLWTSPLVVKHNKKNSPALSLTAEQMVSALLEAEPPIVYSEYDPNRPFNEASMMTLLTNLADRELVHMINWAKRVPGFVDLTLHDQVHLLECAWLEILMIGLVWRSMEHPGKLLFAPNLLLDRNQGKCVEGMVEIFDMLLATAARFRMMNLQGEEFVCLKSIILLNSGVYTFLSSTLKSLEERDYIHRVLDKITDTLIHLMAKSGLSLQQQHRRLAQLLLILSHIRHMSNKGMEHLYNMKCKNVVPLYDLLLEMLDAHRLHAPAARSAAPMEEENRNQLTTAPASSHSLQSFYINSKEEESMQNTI

The target of test [11] is Estrogen receptor (Homo sapiens) (UniProt P03372). The experiment in a line: ATG_hERa_XSP1: Attagene TRANS-FACTORIAL Multi-Species (XSP1) HepG2 Assay for human Estrogen Receptor (ESR1) (AID 2283780). The method, boiled down:
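Reporter transcripts from multiplexed GAL4-UAS units driven by NR-Gal4 chimeras in transiently transfected HepG2 were measured by RT-PCR with capillary electrophoresis 24 h post-dose, with 3 nM 6-alpha-fluorotestosterone present; gain-of-signal relative to DMSO.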

Test [12] concerns turtle Estrogen Receptor (ESR1), gene 101933533. The experiment in a line: ATG_trERa_XSP1: Attagene TRANS-FACTORIAL Multi-Species (XSP1) HepG2 Assay for turtle Estrogen Receptor (ESR1) (AID 2283781). The method, boiled down: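 Transfect HepG2 with reporter units → dose chemical 24 h (medium has 3 nM 6-alpha-fluorotestosterone) → isolate RNA, RT-PCR → FAM primer extension, HpaI digest → capillary electrophoresis; gain of signal vs DMSO.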

For a further test, the target named is AR (gene 367) (UniProt P10275). The experiment in a line: ACEA_AR_agonist_80hr: ACEA Biosciences xCELLigence Real-Time Cell Analysis on Androgen Receptor Agonism for Proliferation (AID 2283783).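 Further: hits increase impedance growth signal above DMSO baseline.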 The method, boiled down:
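Impedance (RT-CES) growth signal at 80 h post-dose; 22Rv1 cells, 8-pt 1:4 series, top 100 uM final, DMSO ≤0.5%; duplicate plates; gain-of-signal fit relative to DMSO baseline.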

Test [13] in a line: ATG_M_06_XSP1: Attagene TRANS-FACTORIAL Multi-Species (XSP1) HepG2 Assay for M06 Transcription Factor (Internal Marker) (AID 2283790). The method, boiled down:
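This background-control readout tracks M06 reporter mRNA, measured by RT-PCR and capillary electrophoresis. HepG2 cells transiently carrying the GAL4-UAS reporter panel were dosed for 24 h with 3 nM 6-alpha-fluorotestosterone added for partial AR stimulation; increases were scored relative to DMSO.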

Test [14] has as its target Estrogen receptor beta (Homo sapiens) (UniProt Q92731). The experiment in a line: ATG_hERb_XSP1: Attagene TRANS-FACTORIAL Multi-Species (XSP1) HepG2 Assay for human Estrogen Receptor (ESR2) (AID 2283788). The method, boiled down: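 Transient MRTU transfection of HepG2; ERβ–GAL4 TRANS format; 24 h dosing; 3 nM 6α-fluorotestosterone co-added; RNA → RT-PCR → 6-FAM primer extension → CE; activity vs DMSO.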

Test [15] deals with GAL4 Transcription Factor (Internal Marker), GAL4 (gene 855828) (UniProt P04386). The experiment in a line: ATG_GAL4_XSP1: Attagene TRANS-FACTORIAL Multi-Species (XSP1) HepG2 Assay for GAL4 Transcription Factor (Internal Marker) (AID 2283789). The method, boiled down:
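This background-control endpoint measures GAL4-driven reporter mRNA via RT-PCR and capillary electrophoresis of labelled fragments. Transiently transfected HepG2 cells were treated 24 h, with 3 nM 6-alpha-fluorotestosterone included, and gain-of-signal was fitted against DMSO.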

“And” between values parts separate entries of the source, which are not always exact repeats. Equal entries are not always repeated. Results filed as inconclusive are left out. The source made the active and inactive calls. How the source made its calls: active means hit-call score of the fitted dose curve at least 0.9, where 1 is the maximum; inconclusive means response in the unintended direction; inactive means score below 0.9.

Estrogen receptor (Homo sapiens), sequence (P03372 whole entry, looked up, the tested form may be a part): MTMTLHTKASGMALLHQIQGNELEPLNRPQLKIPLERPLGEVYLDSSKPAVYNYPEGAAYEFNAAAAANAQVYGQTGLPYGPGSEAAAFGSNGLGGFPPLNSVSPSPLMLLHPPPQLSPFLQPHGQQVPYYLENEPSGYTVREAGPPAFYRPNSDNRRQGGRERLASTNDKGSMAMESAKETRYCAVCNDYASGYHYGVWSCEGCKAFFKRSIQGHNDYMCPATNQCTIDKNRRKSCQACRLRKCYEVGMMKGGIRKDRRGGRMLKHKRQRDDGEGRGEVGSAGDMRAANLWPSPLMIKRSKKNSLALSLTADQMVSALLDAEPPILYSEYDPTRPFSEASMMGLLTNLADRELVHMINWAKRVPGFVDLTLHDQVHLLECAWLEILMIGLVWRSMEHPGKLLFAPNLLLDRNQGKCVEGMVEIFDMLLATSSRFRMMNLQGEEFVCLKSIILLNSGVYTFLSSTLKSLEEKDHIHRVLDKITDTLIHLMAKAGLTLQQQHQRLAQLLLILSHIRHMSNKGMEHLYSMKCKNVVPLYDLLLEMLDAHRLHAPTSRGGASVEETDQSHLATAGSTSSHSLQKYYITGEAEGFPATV
AR (gene 367), sequence (P10275 whole entry, looked up): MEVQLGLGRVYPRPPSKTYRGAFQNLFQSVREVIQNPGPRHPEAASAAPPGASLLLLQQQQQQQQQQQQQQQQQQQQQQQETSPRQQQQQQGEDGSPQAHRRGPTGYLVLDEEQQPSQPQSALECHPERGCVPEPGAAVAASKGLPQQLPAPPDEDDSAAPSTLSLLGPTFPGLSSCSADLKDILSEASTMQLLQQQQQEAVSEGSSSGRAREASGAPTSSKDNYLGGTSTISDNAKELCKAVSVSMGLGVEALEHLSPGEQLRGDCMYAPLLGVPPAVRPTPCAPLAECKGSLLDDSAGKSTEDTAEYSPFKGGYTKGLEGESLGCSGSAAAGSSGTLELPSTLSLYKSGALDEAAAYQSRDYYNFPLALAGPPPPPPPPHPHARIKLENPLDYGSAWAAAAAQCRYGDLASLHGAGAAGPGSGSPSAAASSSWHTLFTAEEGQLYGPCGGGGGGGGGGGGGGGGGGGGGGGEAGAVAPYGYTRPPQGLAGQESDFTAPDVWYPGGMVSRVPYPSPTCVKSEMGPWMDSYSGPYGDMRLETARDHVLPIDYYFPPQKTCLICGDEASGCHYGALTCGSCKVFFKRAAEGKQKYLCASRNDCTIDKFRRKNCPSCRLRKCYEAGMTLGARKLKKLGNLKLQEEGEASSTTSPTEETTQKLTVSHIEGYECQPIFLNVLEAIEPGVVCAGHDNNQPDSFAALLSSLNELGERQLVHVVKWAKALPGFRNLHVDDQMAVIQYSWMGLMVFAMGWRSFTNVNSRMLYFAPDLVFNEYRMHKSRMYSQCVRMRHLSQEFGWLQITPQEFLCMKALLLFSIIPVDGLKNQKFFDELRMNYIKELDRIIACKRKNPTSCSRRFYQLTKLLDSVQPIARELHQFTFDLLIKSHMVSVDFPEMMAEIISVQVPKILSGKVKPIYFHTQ
GAL4 Transcription Factor (Internal Marker), GAL4 (gene 855828), sequence (P04386 whole entry, looked up, the tested form may be a part): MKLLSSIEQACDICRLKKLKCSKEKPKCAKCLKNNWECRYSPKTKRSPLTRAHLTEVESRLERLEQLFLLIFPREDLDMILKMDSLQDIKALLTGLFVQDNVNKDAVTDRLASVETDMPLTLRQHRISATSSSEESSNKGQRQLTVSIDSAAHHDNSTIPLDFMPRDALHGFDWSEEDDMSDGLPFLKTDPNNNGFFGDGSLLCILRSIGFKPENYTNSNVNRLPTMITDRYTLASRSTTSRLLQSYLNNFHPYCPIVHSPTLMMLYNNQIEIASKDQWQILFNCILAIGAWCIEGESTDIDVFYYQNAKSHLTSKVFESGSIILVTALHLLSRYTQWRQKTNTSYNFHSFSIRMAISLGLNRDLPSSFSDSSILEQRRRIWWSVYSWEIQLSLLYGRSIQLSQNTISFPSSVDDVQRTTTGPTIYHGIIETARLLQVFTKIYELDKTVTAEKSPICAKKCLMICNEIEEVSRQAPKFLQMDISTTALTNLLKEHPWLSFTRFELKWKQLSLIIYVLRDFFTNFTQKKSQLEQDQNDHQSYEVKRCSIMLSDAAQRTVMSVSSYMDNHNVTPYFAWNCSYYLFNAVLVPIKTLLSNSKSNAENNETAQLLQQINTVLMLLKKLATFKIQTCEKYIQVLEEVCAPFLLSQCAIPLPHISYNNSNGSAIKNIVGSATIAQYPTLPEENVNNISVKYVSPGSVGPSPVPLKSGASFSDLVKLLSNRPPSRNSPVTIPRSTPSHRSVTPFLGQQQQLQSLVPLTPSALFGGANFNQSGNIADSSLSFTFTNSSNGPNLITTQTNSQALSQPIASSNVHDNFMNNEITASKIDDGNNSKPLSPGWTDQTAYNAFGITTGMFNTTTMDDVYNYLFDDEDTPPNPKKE
Estrogen receptor beta (Homo sapiens), sequence (Q92731 whole entry, looked up, the tested form may be a part): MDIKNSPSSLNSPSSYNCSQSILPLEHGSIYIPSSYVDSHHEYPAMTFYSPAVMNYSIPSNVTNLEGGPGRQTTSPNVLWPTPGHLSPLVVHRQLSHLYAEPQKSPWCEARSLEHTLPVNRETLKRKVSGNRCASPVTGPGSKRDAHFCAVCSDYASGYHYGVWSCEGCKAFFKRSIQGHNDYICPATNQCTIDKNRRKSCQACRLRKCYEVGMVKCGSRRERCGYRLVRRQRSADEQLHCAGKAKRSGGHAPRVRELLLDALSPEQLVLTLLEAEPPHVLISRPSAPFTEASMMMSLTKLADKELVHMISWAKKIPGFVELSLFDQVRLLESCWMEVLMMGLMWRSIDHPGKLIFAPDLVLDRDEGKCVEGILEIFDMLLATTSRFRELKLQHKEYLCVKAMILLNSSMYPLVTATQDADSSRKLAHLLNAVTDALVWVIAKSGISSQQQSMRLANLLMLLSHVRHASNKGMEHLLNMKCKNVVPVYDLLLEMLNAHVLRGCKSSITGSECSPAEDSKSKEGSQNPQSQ

As for `CCC(C)(c1ccc(O)cc1)c1ccc(O)cc1`, the AC50 was 50 µM (active) in test [1], 42.4 µM (active) in test [2] and 87.5 µM (active) [middle of 4 runs] in [3].
As to `ClC(Cl)=C(c1ccc(Cl)cc1)c1ccc(Cl)cc1`, the molecule was called inactive in [4], in [5], in [8] and in [10]. Also, the half-maximal activity concentration (AC50) in test [6] is 5.92 µM (active); in [7] it was 3.83 µM (active); in test [1], 29.6 µM (active); in test [2], 21.4 µM (active); in test [9], 10 µM (active); in test [11] it was 4.53 µM (active). The AC50 in test [12] is 5.5 µM (active); in [3], 80.6 µM (active) and 29.5 µM (active) and 74.7 µM (active).
For `CCCN(CCC)N=O`, the result in [1] and in test [2] was inactive.
For `Cc1ccccc1O`, the call in test [1] and in [2] was inactive.
For the molecule `CC(C)(O)C(=O)Nc1ccc([N+](=O)[O-])c(C(F)(F)F)c1`, the AC50 in test [6] was 15.4 µM (active); in test [1] it was 84 µM (active); in test [2], 10.9 µM (active). Further, the outcome (in test [7]; in test [9]; in test [11]; with AR (gene 367); in test [13]) was inactive.
In the case of `CN(C)c1nc(=O)n(C2CCCCC2)c(=O)n1C`, the molecule was called inactive in test [1], in [2] and in [3].
For the molecule `CCCCCCCCCc1ccc(O)cc1`, the AC50 is 22.9 µM (active) in test [1]; 19.1 µM (active) in test [2]; 21.8 µM (active) and 25.4 µM (active) and 28.8 µM (active) in test [3].
On to `COc1ccc(O)c(C(C)(C)C)c1`, for which the AC50 in [1] is 81.3 µM (active); in test [2], 71 µM (active); in test [3], 64.6 µM (active).
Consider `O=C(O)C(F)(F)C(F)(F)C(F)(F)C(F)(F)C(F)(F)C(F)(F)C(F)(F)C(F)(F)C(F)(F)F`, for which the AC50 in test [1] was 71.7 µM (active); in [2], 67.3 µM (active); in test [3], 78.6 µM (active) and 125 µM (active).
On to `Oc1ccc(Cl)cc1Cl`, for which the result in test [1] and in test [2] was inactive.
For `CC(c1ccc(O)cc1)(c1ccc(O)cc1)c1ccc(O)cc1`, the concentration at half-maximal activity (AC50) in test [1] is 17.8 µM (active); in test [2] it was 14.6 µM (active); in test [3], 88.3 µM (active).
In the case of `ClC1=C(Cl)[C@]2(Cl)[C@@H]3[C@@H](Cl)[C@H]4O[C@H]4[C@@H]3C1(Cl)C2(Cl)Cl`, in test [1], the result was inactive. Moreover, the values for the AC50 in test [2] and in test [3] were 68.9 µM (active) and 73 µM (active), respectively.
In the case of `CC(C)C(=O)OCC(C)(C)C(OC(=O)C(C)C)C(C)C` (stereo not drawn), the values for the AC50 in test [1] and in test [2] were 75 µM (active) and 90.1 µM (active), respectively.
In the case of `CC(C)(c1ccccc1)c1ccc(O)cc1`, the molecule was called inactive in test [4], in test [9] and in test [15]. Further, the half-maximal activity concentration (AC50) in [5] is 1.67 µM (active); in test [6], 0.882 µM (active); in [7] it was 0.525 µM (active); in test [1], 12.1 µM (active); in test [2] it was 13.3 µM (active); in test [8] it was 232 nM (active). Besides, the concentration at half-maximal activity (AC50) in [10] was 1.98 µM (active); in [11], 0.3 µM (active); in test [12], 0.412 µM (active); in [3], 50 µM (active) and 24.3 µM (active) and 88.6 µM (active); in test [14] it was 227 nM (active).
